Bioassay records deposited in PubChem BioAssay by University of Kansas High Throughput Screening Laboratory.
An excerpt weighted towards active compounds, which were near 3.6% of everything screened.
Pf apPOL block: Pf-apPOL DNA polymerase inhibition | inhibition, % at 10 µM | 0.25% of 210,000 active | Recombinant Pf-apPOL, molecular beacon fluorescence, 1.5 h
mHTT-CaM PPI inh: disrupts binding of mutant huntingtin to calmodulin | AID 1671202 | 3.6% of 190,000 active | inhibition, % at 15 µM | AlphaScreen His-mHTT/GST-CaM binding, luminescence | P42858
Target sequence (P42858 whole entry, looked up, change not shown): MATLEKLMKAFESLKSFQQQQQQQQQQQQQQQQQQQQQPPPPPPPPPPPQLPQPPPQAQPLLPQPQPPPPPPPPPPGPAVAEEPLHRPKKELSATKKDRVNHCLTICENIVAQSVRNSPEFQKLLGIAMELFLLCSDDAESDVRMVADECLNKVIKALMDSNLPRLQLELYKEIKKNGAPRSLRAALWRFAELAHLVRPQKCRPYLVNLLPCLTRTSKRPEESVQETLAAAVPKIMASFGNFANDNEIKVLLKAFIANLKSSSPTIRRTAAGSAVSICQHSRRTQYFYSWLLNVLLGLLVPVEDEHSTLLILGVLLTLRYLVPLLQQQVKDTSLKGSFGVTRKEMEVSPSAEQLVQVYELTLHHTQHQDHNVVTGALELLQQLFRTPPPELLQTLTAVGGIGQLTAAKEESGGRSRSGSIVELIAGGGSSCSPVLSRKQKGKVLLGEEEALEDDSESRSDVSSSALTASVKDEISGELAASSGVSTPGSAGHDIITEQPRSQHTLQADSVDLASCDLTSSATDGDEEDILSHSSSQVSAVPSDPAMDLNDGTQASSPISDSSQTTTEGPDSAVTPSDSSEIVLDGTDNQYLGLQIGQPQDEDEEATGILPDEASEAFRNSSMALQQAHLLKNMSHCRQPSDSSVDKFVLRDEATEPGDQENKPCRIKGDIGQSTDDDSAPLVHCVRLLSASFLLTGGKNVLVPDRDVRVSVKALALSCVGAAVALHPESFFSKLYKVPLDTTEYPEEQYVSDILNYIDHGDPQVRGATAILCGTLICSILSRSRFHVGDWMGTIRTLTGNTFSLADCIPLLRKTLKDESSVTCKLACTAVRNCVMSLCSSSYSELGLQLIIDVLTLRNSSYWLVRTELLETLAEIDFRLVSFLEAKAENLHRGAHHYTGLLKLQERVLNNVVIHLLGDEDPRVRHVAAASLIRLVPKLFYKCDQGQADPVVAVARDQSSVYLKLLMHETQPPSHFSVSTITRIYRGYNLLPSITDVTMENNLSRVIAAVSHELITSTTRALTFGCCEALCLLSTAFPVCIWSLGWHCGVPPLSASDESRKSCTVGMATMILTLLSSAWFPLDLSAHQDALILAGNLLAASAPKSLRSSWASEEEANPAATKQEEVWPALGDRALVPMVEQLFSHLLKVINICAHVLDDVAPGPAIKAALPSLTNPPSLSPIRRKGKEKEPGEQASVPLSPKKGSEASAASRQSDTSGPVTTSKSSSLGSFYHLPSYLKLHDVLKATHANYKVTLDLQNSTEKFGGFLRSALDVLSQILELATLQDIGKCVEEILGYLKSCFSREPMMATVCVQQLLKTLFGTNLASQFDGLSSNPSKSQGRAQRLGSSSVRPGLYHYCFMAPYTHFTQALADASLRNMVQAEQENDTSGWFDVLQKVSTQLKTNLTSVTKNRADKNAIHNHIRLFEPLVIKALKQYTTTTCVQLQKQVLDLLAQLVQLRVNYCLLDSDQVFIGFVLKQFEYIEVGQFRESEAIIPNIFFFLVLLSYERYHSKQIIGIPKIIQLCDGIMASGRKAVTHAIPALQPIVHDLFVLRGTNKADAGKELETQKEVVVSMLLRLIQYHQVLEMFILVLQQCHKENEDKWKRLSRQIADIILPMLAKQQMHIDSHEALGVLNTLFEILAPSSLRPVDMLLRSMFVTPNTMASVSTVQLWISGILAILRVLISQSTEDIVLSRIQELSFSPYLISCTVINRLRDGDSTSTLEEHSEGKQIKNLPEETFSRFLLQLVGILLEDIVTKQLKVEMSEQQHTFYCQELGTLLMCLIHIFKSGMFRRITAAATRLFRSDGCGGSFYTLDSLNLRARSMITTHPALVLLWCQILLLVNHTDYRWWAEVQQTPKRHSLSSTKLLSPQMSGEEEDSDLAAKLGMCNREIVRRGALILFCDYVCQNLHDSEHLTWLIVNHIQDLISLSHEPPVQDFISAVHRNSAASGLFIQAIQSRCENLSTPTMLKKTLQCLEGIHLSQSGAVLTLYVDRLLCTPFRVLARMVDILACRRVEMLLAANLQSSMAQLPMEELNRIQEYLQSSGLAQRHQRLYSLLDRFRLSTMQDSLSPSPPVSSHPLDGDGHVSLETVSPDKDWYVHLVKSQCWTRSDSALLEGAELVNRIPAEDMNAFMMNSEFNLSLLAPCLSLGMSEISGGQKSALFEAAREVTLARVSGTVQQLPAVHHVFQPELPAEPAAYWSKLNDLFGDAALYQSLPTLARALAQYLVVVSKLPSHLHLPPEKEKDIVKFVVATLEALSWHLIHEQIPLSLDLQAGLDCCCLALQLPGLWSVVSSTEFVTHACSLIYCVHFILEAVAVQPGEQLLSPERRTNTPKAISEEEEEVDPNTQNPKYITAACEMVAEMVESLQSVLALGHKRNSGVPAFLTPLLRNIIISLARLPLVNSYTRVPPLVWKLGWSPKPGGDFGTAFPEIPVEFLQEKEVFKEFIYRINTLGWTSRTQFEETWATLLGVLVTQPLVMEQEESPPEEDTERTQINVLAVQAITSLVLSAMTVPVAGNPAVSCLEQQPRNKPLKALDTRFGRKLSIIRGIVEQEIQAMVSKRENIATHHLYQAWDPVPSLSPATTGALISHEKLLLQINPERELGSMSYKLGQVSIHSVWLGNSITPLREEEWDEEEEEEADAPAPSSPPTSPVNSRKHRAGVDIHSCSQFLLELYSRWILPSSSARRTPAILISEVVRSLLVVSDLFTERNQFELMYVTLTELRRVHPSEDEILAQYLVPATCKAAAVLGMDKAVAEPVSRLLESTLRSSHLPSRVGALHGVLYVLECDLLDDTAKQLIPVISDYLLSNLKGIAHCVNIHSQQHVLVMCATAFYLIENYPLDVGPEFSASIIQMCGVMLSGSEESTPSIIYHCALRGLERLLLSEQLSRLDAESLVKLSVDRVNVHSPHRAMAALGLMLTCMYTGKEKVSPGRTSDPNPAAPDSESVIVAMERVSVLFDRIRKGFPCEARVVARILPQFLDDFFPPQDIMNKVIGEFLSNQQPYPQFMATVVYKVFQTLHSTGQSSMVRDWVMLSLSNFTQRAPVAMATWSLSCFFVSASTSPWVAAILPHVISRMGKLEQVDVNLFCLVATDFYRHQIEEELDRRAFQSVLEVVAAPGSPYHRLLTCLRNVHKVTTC
Hits are given with their value; - = inactive; . = no result shown; + = active, no number. Cut-off read from the data, not from the text of the source: active = inhibition above about 50%; inactive = the rest.

SMILES | Pf apPOL block | mHTT-CaM PPI inh
CCCN1C(=O)C2CCC(=O)N2c2ccc(C(=O)NCc3ccccc3)cc21 (centres undefined) | - | -
O=C(NCCCNCCCNC(=O)c1ccc(/C=N/O)nc1)c1ccc(/C=N/O)nc1 | - | +
CCS(=O)(=O)c1ncc(Cl)c(C(=O)Nc2ccc(Oc3ccccc3)cc2)n1 | - | 98.2
COc1cccc(Oc2coc3cc(OC(=O)C(C)C)ccc3c2=O)c1 | - | -
CCC(=O)N1CCc2sc(C(=O)N3CCN(c4cc(C)ccc4C)CC3)cc2C1 | - | 66
Cc1ccc(N2CCC(NC(=O)C3CCC3)C2=O)cc1C (centres undefined) | - | -
O=C(CSCc1ccccc1)Nc1nnc(-c2ccsc2)o1 | - | -
CN(C1CCCCC1)S(=O)(=O)c1ccc(C(=O)Nc2nc(-c3ccccn3)cs2)cc1 | - | 99.0
O=C(O)C#Cc1ccc([N+](=O)[O-])cc1 | - | -
COc1ccc(NC(=O)C2CC(=O)N(CCc3c[nH]c4ccc(OC)cc34)C2)cc1 (centres undefined) | - | -
CN1CN(Cc2ccccc2)CNC1=S | . | -
COc1cccc(NC(=O)CC2Nc3ccccc3NC2=O)c1 (centres undefined) | - | -
CC(C)C(=O)N1CCc2c(c(-c3nc(Cc4ccccc4)no3)nn2C)C1 | - | -
CCN(CC)CCC(c1cc(OC)c(OC)c(OC)c1)c1c(OC)cc(OC)c2c1OC(=O)CC2c1ccc(N(C)C)cc1 (centres undefined) | - | 69
COc1ccc(Cc2cnc(NC(=O)c3ccc(N4CCOCC4)c([N+](=O)[O-])c3)s2)cc1 | - | -
CCCCC(=O)NC(c1ccc(C)cc1)c1ccc2cccnc2c1O (centres undefined) | - | 100.0
COc1ccc(NC(=O)/C=C/c2ccc(Cl)cc2)cc1 | - | .
NC(=O)Cc1csc(SCC(=O)c2ccc3c(c2)OCO3)n1 | - | -
C=CCNC(=O)c1c(Cl)nc(C)c(Cl)c1C | - | -
CCCCCCN1C[C@H](n2cc(C3CC3)nn2)[C@@H](O)C[C@@H]1c1ccccc1 | - | 99.3
OC/C=C/C=C/c1ccc(F)cc1 | - | 72.0
O=C(NCCc1c[nH]c2ccccc12)C(c1ccccc1)n1cccc1 (centres undefined) | - | 95.9
COc1ccc([C@H]2C[C@H](O)[C@@H](n3cc(-c4ccc(F)cc4)nn3)CN2CC2CCCCC2)cc1 | - | 69.3
Cc1ccc(N2C(=O)CSC2c2ccc3c(c2)OCO3)cc1 (centres undefined) | - | -
CCOc1ccc(C(=O)Nc2cc(Cl)ccc2OC)cc1OCC | - | -
SMILES | Pf apPOL block | mHTT-CaM PPI inh
CCCc1cc2c(=O)c(-c3ccc4c(c3)OCCCO4)c(C)oc2cc1OC | - | -
Cc1ccc(-c2ccc(N)cc2)o1 | - | 55
OCC#CCSc1cccc2cccnc12 | - | -
COc1ccc(-c2ccccc2[C@H]2[C@@H]3C=CCC[C@@]3(C)C(=O)N2Cc2ccccc2)cc1 | - | 67
O=C(NCCc1ccccc1)[C@@H]1CC=C[C@@H]2CCN(Cc3ccc(Cl)c(Cl)c3)C(=O)[C@@H]21 | - | 100
COC(=O)c1cccc(NC(=O)N2CCc3cn(C)c4cccc(c34)C2)c1 | - | -
O=C1OCCN1C(=O)[C@H]1[C@H](c2ccccc2)C(c2cccc(Cl)c2)=NN1c1ccc(Br)cc1 | - | -
CCOc1ccccc1CNC(=O)CN1C(=O)C2CCCN2C(=O)c2cccc(C)c21 (centres undefined) | - | -
Cc1nc(C)c2c(n1)N(CC1CCCCC1)C(=O)CC2 | 50.1 | -
O=C(c1ccccc1F)N1CCN(c2ccc([N+](=O)[O-])c(NC3CC3)c2)CC1 | - | -
COc1ccc(-c2ccc(OC)c([C@H]3[C@@H]4C=CCC[C@@]4(C)C(=O)N3Cc3ccccc3)c2)cc1OC | - | 76.0
CCN(CC)CC(=O)N1CCCc2c1c(=O)oc1ccc(O)cc21 | - | -
Cc1ccccc1C(=O)N1CCN(C(C(=O)N2CCC(C)CC2)C2CCCC2)CC1 (centres undefined) | - | -
Cc1ccc(C(=O)N2CCc3c(c(-c4nc(-c5ccccc5)no4)nn3C)C2)cc1 | - | -
COc1cccc(NC(=O)c2cc(C)n(CCN(C)C)c2C)c1 | - | -
Cc1[nH][nH]c(=O)c1C(c1ccc(OCc2ccc(Br)cc2)cc1)c1c(C)[nH][nH]c1=O | - | 52
O=C(c1cccc(Cl)c1)N1N=C(c2ccc(Cl)cc2)CC1(O)C(F)(F)F (centres undefined) | - | -
COc1ccc(Nc2nccc(C3CCCN(C(=O)c4ccc(C#N)cc4)C3)n2)cc1 (centres undefined) | - | -
CCn1ccc2sc(C)c(C(=O)N3CCC(N4CCCCC4)CC3)c2c1=O | - | -
C=CCn1c(=O)c(C(=O)Nc2ncccc2C)c(O)c2ccccc21 | - | 98
CC1CCCN(C(=O)c2ccc(Cl)cc2[N+](=O)[O-])C1 (centres undefined) | 80 | -
O=C(O)C1Nc2cc(Cl)cc(Cl)c2C2C=CCC12 (centres undefined) | - | 99.0
Oc1ccc(-c2csc(-c3c[nH]c4ccccc34)n2)cc1O | - | 98.6
O=C(Nc1ccc(F)cc1)c1cnc2n(c1=O)CCS2 | - | -
COc1cccc(/C=C2\Cc3ccccc3C2=O)c1OC | - | -
SMILES | Pf apPOL block | mHTT-CaM PPI inh
CCOCCCNC(=O)N1CC(CC)Oc2ccc(C)cc21 (centres undefined) | - | -
COc1cc(/C=C2\C(=O)ON=C2C)cc(Br)c1OC | - | -
Cc1noc(C)c1CC(=O)NCc1cc(-c2cc3ccccc3o2)on1 | - | -
O=C(NC(Nc1ccccc1)C(Cl)(Cl)Cl)c1ccc(F)cc1 (centres undefined) | - | -
Cc1c(-c2ccccc2)c(=O)oc2c3c(ccc12)OCN(C1CCS(=O)(=O)C1)C3 (centres undefined) | - | -
COCOCCn1cc(CN2CCS(=O)(=O)N(Cc3ccc(-c4cccc(N(C)C)c4)cc3)C(C(C)C)C2=O)nn1 (centres undefined) | - | 56.7
COc1ccc([C@H]2C=C3CNS(=O)(=O)[C@H]3C[C@H]2OC(=O)c2cccs2)cc1 | - | -
O=C(CSc1nnc(COc2ccc3c(c2)CCCC3)o1)NCc1ccccc1 | 95 | -
COc1coc(C(=O)N2CCN(c3cccc(Cl)c3Cl)CC2)cc1=O | - | -
CCCCN(CCCC)S(=O)(=O)c1ccc(C(=O)Nc2nc(-c3ccccn3)cs2)cc1 | - | -
CCCC1=NN(c2ccccc2)C(=O)/C1=C\c1cc(Cl)c(O)c(OC)c1 | - | 66
COc1ccc(C=C2SC(=S)N(CCc3ccc(O)cc3)C2=O)c(OC)c1 | - | 77.3
O=C1CCCC2=C1C(c1cccs1)c1c(nc(SCc3ccccc3F)[nH]c1=O)N2 (centres undefined) | - | -
COc1ccc(N2COc3ccc4c(c3C2)OC(=Cc2cc(OC)c(OC)c(OC)c2)C4=O)cc1 | - | -
O=[N+]([O-])c1ccc(C2Nc3c(cccc3C(F)(F)F)C3C=CCC32)cc1 (centres undefined) | - | -
COc1ccc(CCS(=O)(=O)Nc2ccc(CC(=O)N3CCOCC3)cc2)cc1 | - | -
O=C(NCCCN1CCCCC1)c1ccc(N2CCNC(c3ccccc3)C2)nc1 (centres undefined) | - | -
COCCNC1CCc2ccccc2C1 (centres undefined) | - | -
CCN1c2cc(Cl)ccc2C(=O)NC12CCN(C(=O)Nc1cc(C)ccc1OC)CC2 | - | -
Cc1nc(-c2cnccn2)[nH]c(=O)c1C | - | 70.8
